Laboratory results from PubChem BioAssay (NCATS).
For part of these data: Measured potencies and affinities stand elsewhere. Calls of active or inactive are those of the source.

Assays:
[1] = Ebola virus entry assay, green fluorescence channel
[2] = Ebola virus entry assay, ratio channel readout
[3] = Ebola virus entry assay, blue channel fluorescence
[4] = Ebola virus entry assay, ratio channel
[5] = Ebola virus entry assay, reporter ratio channel; AC50: Channel type: primary unless noted; outcome: Channel type: primary unless noted
[6] = Ebola virus entry cell assay, ratio channel

SMILES	outcome [1]	outcome [2]	AC50 [3]	AC50 [4]	AC50 [5]	outcome [6]	AC50 [6]	outcome [4]	AC50 [2]	outcome [5]
COc1cc2nc(N3CCN(C(=O)C4COc5ccccc5O4)CC3)nc(N)c2cc1OC (centres undefined)	inactive	inactive	15.8 µM (active)	15.8 µM (active)	15.8 µM (active)	inactive				
Cc1ccccc1C(OCCN(C)C)c1ccccc1 (centres undefined)	inactive	inactive	7.94 µM (active)	8.91 µM (active)	8.91 µM (active)		8.91 µM (active)			
Cc1ccc(-c2cc(C(F)(F)F)nn2-c2ccc(S(N)(=O)=O)cc2)cc1	inactive	inactive	39.8 µM (active)		39.8 µM (active)		11.2 µM (active)	inactive		
CC(CN(C)C)CN1c2ccccc2CCc2ccccc21 (centres undefined)	inactive		7.94 µM (active)	6.31 µM (active)	6.31 µM (active)		14.1 µM (active)		14.1 µM (active)	
CCN(CC)CCCC(C)Nc1ccnc2cc(Cl)ccc12 (centres undefined)	inactive		1.26 µM (active)	1.12 µM (active)	1.12 µM (active)		2.82 µM (active)		2.82 µM (active)	
C=C1C[C@@H]2[C@H](CC[C@]3(C)C(=O)CC[C@@H]23)[C@@]2(C)C=CC(=O)C=C12	inactive	inactive	28.2 µM (active)	25.1 µM (active)	25.1 µM (active)		15.8 µM (active)			
CNCC[C@@H](Oc1ccccc1C)c1ccccc1	inactive	inactive	10 µM (active)	10 µM (active)	10 µM (active)		17.8 µM (active)			
COc1cc(NCc2ccc3nc(N)nc(N)c3c2C)cc(OC)c1OC	inactive	inactive	35.5 µM (active)	28.2 µM (active)	28.2 µM (active)	inactive				
CN(C)CCCN1c2ccccc2Sc2ccc(Cl)cc21	inactive	inactive	14.1 µM (active)	3.98 µM (active)	3.98 µM (active)		10 µM (active)			
CN(C)CCCN1c2ccccc2CCc2ccc(Cl)cc21	inactive		3.16 µM (active)	3.16 µM (active)			6.31 µM (active)		6.31 µM (active)	inactive [Channel type: confirmation]
CN(C)C(=O)C(CCN1CCC(O)(c2ccc(Cl)cc2)CC1)(c1ccccc1)c1ccccc1	inactive	inactive	3.16 µM (active)	2.51 µM (active)	2.51 µM (active)		11.2 µM (active)			
CCC(=O)C(CC(C)N(C)C)(c1ccccc1)c1ccccc1 (centres undefined)	inactive	inactive	10 µM (active)	7.94 µM (active)	7.94 µM (active)		15.8 µM (active)			
C[C@@H](O[C@H]1OCCN(Cc2n[nH]c(=O)[nH]2)[C@H]1c1ccc(F)cc1)c1cc(C(F)(F)F)cc(C(F)(F)F)c1	inactive	inactive	28.2 µM (active)	28.2 µM (active)	28.2 µM (active)	inactive				
COC(=O)C1=C(C)NC(C)=C(C(=O)OCC(C)C)C1c1ccccc1[N+](=O)[O-] (centres undefined)	inactive	inactive	28.2 µM (active)	17.8 µM (active)	17.8 µM (active)	inactive				
CN(C)c1cc(NC(=O)CNC(C)(C)C)c(O)c2c1C[C@@H]1C[C@H]3[C@H](N(C)C)C(=O)C(C(N)=O)=C(O)[C@@]3(O)C(=O)C1=C2O	inactive	inactive	8.91 µM (active)	8.91 µM (active)	8.91 µM (active)	inactive				
CN1CCN(C2=Nc3ccccc3Oc3ccc(Cl)cc32)CC1	inactive	inactive	39.8 µM (active)	31.6 µM (active)	31.6 µM (active)	inactive				
CC[C@@H]([C@H](C)O)n1ncn(-c2ccc(N3CCN(c4ccc(OC[C@@H]5CO[C@@](Cn6cncn6)(c6ccc(F)cc6F)C5)cc4)CC3)cc2)c1=O	inactive	inactive	4.47 µM (active)	3.98 µM (active)	3.98 µM (active)		8.91 µM (active)			
CC(C)NCC(O)COc1ccc(CCOCC2CC2)cc1 (centres undefined)	inactive	inactive	14.1 µM (active)	11.2 µM (active)	11.2 µM (active)		15.8 µM (active)			
CN1CCN(CCCN2c3ccccc3Sc3ccc(C(F)(F)F)cc32)CC1	inactive	inactive	3.55 µM (active)	2.82 µM (active)			3.98 µM (active)			inactive [Channel type: confirmation]
Cc1ccc(O)c([C@H](CCN(C(C)C)C(C)C)c2ccccc2)c1	inactive	inactive	14.1 µM (active)	12.6 µM (active)	12.6 µM (active)		11.2 µM (active)			
O=C1c2c(O)ccc(O)c2C(=O)c2c(NCCNCCO)ccc(NCCNCCO)c21	inactive	inactive	12.6 µM (active)	7.94 µM (active)	7.94 µM (active)		5.01 µM (active)			
NC(=O)C(c1ccccc1)(c1ccccc1)[C@@H]1CCN(CCc2ccc3c(c2)CCO3)C1	inactive	inactive	39.8 µM (active)	31.6 µM (active)	31.6 µM (active)	inactive				
COc1cc(NC(C)CCCN)c2ncccc2c1 (centres undefined)	inactive	inactive	5.01 µM (active)	3.55 µM (active)	3.55 µM (active)	inactive				
Clc1ccc2c(c1)C(N1CCNCC1)=Nc1ccccc1O2	inactive		14.1 µM (active)	10 µM (active)	10 µM (active)		12.6 µM (active)		12.6 µM (active)	
